# In PubChem BioAssay (NCI):
# The panel holds about 79,000 compounds, 15% with a hit somewhere; the sample as a whole holds those more often. Values without a mark were called inactive. Calls of active or inactive are those of the source. Rule as the data show it: active = growth inhibition above about 70%; inactive = the rest.
# What was measured:
# [1] = NCI Yeast Anticancer Drug Screen. Data for the rad50 strain (AID 155);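 also: 0% = growth of vehicle-only cultures of the same strain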; details: S. cerevisiae rad50 strain growth inhibition, hits give high values
# How it was run: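 Genetically altered yeast (DNA repair pathway); compound treatment; growth inhibition vs vehicle ctrl.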
# [2] = NCI Yeast Anticancer Drug Screen. Data for the mec2-1 strain (AID 157); details: S. cerevisiae mec2-1 strain, hits give high values
# How it was run: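 Growth inhibition is read against vehicle-treated controls after compound exposure of the mec2-1 yeast strain, which is defective in DNA damage repair or cell cycle control.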
# [3] = NCI Yeast Anticancer Drug Screen. Data for the sgs1 mgt1 strain (AID 161);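 also: 0% = growth of cultures given vehicle only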; details: S. cerevisiae sgs1 mgt1 strain, hits give high values
# How it was run: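 Growth of a repair-deficient yeast mutant was monitored after compound treatment and expressed as inhibition relative to vehicle-treated cultures.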
# [4] = NCI Yeast Anticancer Drug Screen. Data for the cln2 rad14 strain (AID 165);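 also: 0% = growth equal to vehicle treated cultures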; details: S. cerevisiae cln2 rad14 strain, hits give high values
# How it was run: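 Growth inhibition, relative to vehicle-treated controls, is the read-out. The test organism is a yeast strain with defined genetic alterations, cln2 rad14.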
# [5] = NCI Yeast Anticancer Drug Screen. Data for the bub3 strain (AID 167); details: S. cerevisiae bub3 mutant strain, hits give high values
# How it was run: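 Yeast carrying a defined mutation is treated with each compound, and growth is compared with that of vehicle-exposed cells to give inhibition.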
# [6] = NCI Yeast Anticancer Drug Screen. Data for the mlh1 rad18 strain (AID 175); details: S. cerevisiae mlh1 rad18 strain growth inhibition, hits give high values
# How it was run: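 Cells of a genetically altered yeast strain, deficient in DNA damage repair, were treated with compound. Their growth was then compared with that of vehicle-treated cultures to give inhibition.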
# [7] = at 5.0 µM (retest, dose inferred, filed as 0.5)
# [8] = at 50.0 µM (retest, dose inferred, filed as 5.0)
Compound,"growth inhibition [1, 7]","growth inhibition [1, 8]",growth inhibition ([1]; at 50.0 µM),"growth inhibition [2, 7]","growth inhibition [2, 8]",growth inhibition ([2]; at 50.0 µM),"growth inhibition [3, 7]","growth inhibition [3, 8]",growth inhibition ([3]; at 50.0 µM),"growth inhibition [4, 7]","growth inhibition [4, 8]",growth inhibition ([4]; at 50.0 µM),"growth inhibition [5, 7]","growth inhibition [5, 8]",growth inhibition ([5]; at 50.0 µM),"growth inhibition [6, 7]","growth inhibition [6, 8]",growth inhibition ([6]; at 50.0 µM)
CCOC(=O)C(=Cc1ccc(C(=O)OC)cc1)C(=O)OCC,10%,58%,82.2% (active),11%,86% (active),75.2% (active),-2%,63%,75.3% (active),38%,80% (active),69.5%,12%,93% (active),77.2% (active),14%,88% (active),62.8%
Oc1[nH]c2ccccc2c1N=NC(=S)N1CCCCCC1,6%,98% (active),54.5%,-5%,97% (active),72.2% (active),-13%,98% (active),83.2% (active),-17%,98% (active),78.5% (active),-28%,99% (active),87.1% (active),-8%,98% (active),79.8% (active)
CCSc1c2ccccc2nc2c(OC)ccc(OC)c12,3%,70% (active),88.7% (active),-3%,23%,35.4%,-7%,30%,63.1%,-7%,-7%,48.7%,-7%,20%,39.4%,-3%,54%,90.3% (active)
CCc1cc2c(c3[nH]ccc13)[C@@H](C)C[C@H]2C,-3%,99% (active),73% (active),3%,99% (active),84.2% (active),0%,99% (active),84.8% (active),-3%,98% (active),84.3% (active),9%,98% (active),91.5% (active),2%,99% (active),88.5% (active)
CC(C)C12CCC3(CCC4C(C)(C(=O)O)CCCC4(C)C3C1)C(CN)C2 (configuration not stated),3%,98% (active),97.3% (active),9%,98% (active),95.5% (active),17%,95% (active),94.9% (active),-20%,98% (active),97.8% (active),-4%,98% (active),96% (active),6%,98% (active),93.3% (active)
Clc1cc2c(c3ncccc13)OCN(CCc1ccccc1)C2,5%,8%,98.7% (active),-3%,-5%,94.2% (active),2%,7%,99.2% (active),1%,16%,78.5% (active),4%,0%,69.6%,2%,10%,98.4% (active)
Cc1ccc(C2(C)CC/C(=N/O)c3cc(C)c(C)cc32)cc1C (configuration not stated),72% (active),89% (active),90.5% (active),61%,88% (active),90.8% (active),66%,90% (active),88.7% (active),63%,91% (active),91.2% (active),80% (active),92% (active),87.9% (active),83% (active),92% (active),90.5% (active)
O=C(N/N=C/c1ccc2c(c1)OCO2)c1ccc([N+](=O)[O-])cc1,3%,2%,5.35%,-14%,-15%,14.5%,8%,7%,14.8%,4%,5%,30.7%,0%,16%,0.25%,3%,13%,57%
CCN(CC)CCNc1ccc2ncn3c4c(OC)ccc(=O)c4c(O)c1c23,24%,96% (active),25.4%,9%,65%,19.9%,3%,54%,22.6%,-1%,29%,-1.95%,9%,19%,-13.1%,9%,83% (active),4.65%
Clc1ccc(C(CCc2ccc(Br)cc2)Cn2ccnc2)c(Cl)c1 (configuration not stated),94% (active),99% (active),99.4% (active),82% (active),99% (active),99.5% (active),87% (active),99% (active),59.7%,72% (active),99% (active),99.5% (active),91% (active),99% (active),99.2% (active),71% (active),98% (active),99.5% (active)
O=[N+]([O-])c1ccc(C2=Nn3c(nnc3-c3ccc(Cl)cc3)SC2)o1,19%,83% (active),66.5%,10%,44%,37.7%,29%,73% (active),62.1%,-2%,94% (active),65.5%,12%,93% (active),55.9%,30%,91% (active),79.3% (active)
NCC(=O)N/N=C/c1ccc([N+](=O)[O-])o1,10%,24%,5.1%,4%,17%,44.3%,0%,15%,73.2% (active),-1%,5%,27.6%,2%,11%,37.2%,8%,30%,20.4%
NC(=S)C(=S)N=Cc1c(N)[nH]n(-c2ccccc2)c1=O,-13%,-1%,57.8%,-10%,15%,48.8%,9%,3%,53.8%,32%,26%,61.6%,19%,37%,-10.6%,-4%,15%,44.6%
Cc1cc(NC(=S)SCc2ccc(F)cc2)c([N+](=O)[O-])cc1C,57%,98% (active),98.7% (active),36%,99% (active),98.8% (active),87% (active),99% (active),98.5% (active),19%,97% (active),98.8% (active),48%,92% (active),99% (active),94% (active),98% (active),99.1% (active)
CSC(=S)NN=C1CCCC1,66%,97% (active),87.5% (active),57%,98% (active),83.7% (active),61%,97% (active),89.9% (active),49%,98% (active),57.8%,78% (active),98% (active),94.8% (active),58%,97% (active),89.5% (active)
Cc1cc(=Nc2ccc3c(c2)c(N)cc(C)[n+]3C)nc(N)n1C,84% (active),88% (active),97.1% (active),78% (active),95% (active),92.5% (active),78% (active),61%,95.2% (active),83% (active),85% (active),91.9% (active),75% (active),87% (active),89.1% (active),83% (active),90% (active),97.5% (active)
CCCC(CC)c1c(O)c(O)c(C(CC)CCC)c(C(CC)CCC)c1C(CC)CCC (configuration not stated),4%,76% (active),95.5% (active),-12%,52%,97.3% (active),-10%,76% (active),97.9% (active),18%,72% (active),97.7% (active),-1%,59%,97.2% (active),-13%,87% (active),96% (active)
CCOC(=O)c1ccc(O)c(C=O)c1,-103%,90% (active),99.2% (active),-29%,98% (active),99.6% (active),-35%,98% (active),99.3% (active),-28%,98% (active),99% (active),-49%,98% (active),98.6% (active),-83%,98% (active),99.5% (active)
COc1cc2c(cc1OC)[C@H]1C(=O)c3cc4c(cc3[C@H]1N(C)C2=O)OCO4,-1%,0%,10.3%,1%,-2%,11.9%,-8%,-4%,-2.35%,-6%,-1%,50.4%,-7%,1%,27.7%,0%,-32%,39.8%
